# High-throughput results as filed in PubChem BioAssay.
# In the library only some 8% were active in any assay of this set; here they are far more common.
# SW480 rerep: induces DNA re-replication in SW480 colon adenocarcinoma cells; SW480 DNA re-replication, Hoechst DNA content imaging, 48 h; 340,000 compounds, 1.8% hits; AID 624297; Potency, µM (series often up to 46.1 µM), inactives show top-dose re-replication activation, actives largely listed as activators; further: % of control where 0% means no effect; nearly all actives have a fitted effect of over 55% in size
#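 Per well, 250 cells were exposed to pinned compound for 48 hr. Nuclear DNA was visualised with Hoechst (40 min, 37 C) and total object intensity recorded by fluorescence scanning.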
# HT1080NT lethal: kills 2HG-producing HT-1080-NT fibrosarcoma cells | AID 686970 | Potency, µM (titrated, usually from 46.1 µM), without a hit: at the highest dose activity, negative = less viability, actives largely listed as cytotoxic | 360,000 compounds, 1.6% hits | HT-1080-NT fibrosarcoma viability, CellTiter-Glo ATP luminescence, 48 h;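 further: NT is the 2HG producing partner of a matched IDH1 knockdown line; 0% = DMSO-treated cells and -100% = media-only wells without cells; nearly all actives have a fitted effect of over 55% in size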
#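 750 cells/well, RPMI + 5% FBS; 2 h settle, compound pin-transfer, 48 h at 37 degrees C. CellTiter-Glo 10 min RT, luminescence. Normalized to DMSO and media-only wells.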
# KB-3-1 cytotox: kills parental KB-3-1 adenocarcinoma cells | 400,000 compounds, 1.4% hits | Potency, µM (highest dose often 46.1 µM), most hits filed as cytotoxic | KB-3-1 viability, CellTiter-Glo ATP luminescence, 72 h; further: on the % scale 0 is the no-effect control and ±100 the full control effect; nearly all actives have a fitted effect of over 60% in size
#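 72 h, 37 °C compound treatment of KB-3-1 parental cells; CellTiter-Glo added, 10 min, luminescence read. Data corrected against DMSO-only plates and normalized before curve fitting.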
# MCF10A rerep: DNA re-replication induction in MCF 10a cells | 350,000 compounds, 2.9% hits | Potency, µM (top dose mostly 46.1 µM), without a hit: at the highest dose activity, positive = re-replication, hits mostly activators | MCF 10A DNA re-replication, Hoechst nuclear intensity, 48 h; further: % of control where 0% means no effect; nearly all actives have a fitted effect of over 50% in size
# KB-V1 cytotox: KB-V1 MDR subline cytotoxicity; KB-V1 MDR cells viability, CellTiter-Glo, 72 h; Potency, µM (series often up to 46.1 µM), actives largely listed as cytotoxic; 400,000 compounds, 3.4% hits; further: on the % scale 0 is the no-effect control and ±100 the full control effect; nearly all actives have a fitted effect of over 60% in size
#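 Cytotoxicity via CellTiter-Glo luminescence after 72 h compound exposure at 37 degrees C. Cells: drug-selected KB-V1 line, DMEM phenol-red free plus 10% FBS. Compounds tested at multiple concentrations; normalized data fitted to concentration-effect curves.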
# HT1080 IDH1KD tx: HT-1080 IDH1 knockdown cell toxicity (counter line); 360,000 compounds, 2% hits; AID 686971; Potency, µM (titrated, usually from 46.1 µM), without a hit: at the highest dose activity, negative = toxicity, usual class: cytotoxic; HT-1080 IDH1 knockdown viability, ATP luminescence, 48 h;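 further: 0% = DMSO wells and -100% = cell-free medium wells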
#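 IDH1KD HT-1080 cells, 750/well, RPMI + 5% FBS; compound pinned after 2 h settling; 48 h, 37 °C; CellTiter-Glo luminescence; % activity normalised to DMSO and no-cell wells; curves fitted, classed by r2 and efficacy.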
# The depositor's hits bear a star; i = inactive; ? = inconclusive; . = no result shown; [ ] = remark or other dose. The call rests on the fitted dose curve; in most records, active means well fitted curve in the direction sought with a large enough effect; inconclusive means small, poorly fitted or top-dose-only effect, or another doubt; inactive means no such curve, though single readings can be large; an effect the other way counts as inactive or inconclusive. Potency means the concentration at half of the fitted maximal effect.
SMILES,SW480 rerep,HT1080NT lethal,KB-3-1 cytotox,MCF10A rerep,KB-V1 cytotox,HT1080 IDH1KD tx
CCOC(=O)c1cccc(Nc2nc(-c3cccnc3)nc3ccccc23)c1,?,21µM*,?,23µM*,?,?
CC(C)[C@H](NC(=O)OCc1ccccc1)C(=O)NCc1ccccc1,-2%,3%,i,0%,i,7%
CC(Sc1ncnc2sccc12)C(=O)Nc1ccc(S(=O)(=O)N2CCOCC2)cc1 (configuration not stated),-5%,-5%,i,-7%,23µM*,-2%
Cc1ccc(NS(=O)(=O)c2cc3c4c(cccc4c2)C(=O)NC3=O)cc1C,28%,7.3µM*,15µM*,15µM*,?,5.2µM*
Cc1cc(NC(=O)CSc2nnc(-c3c[nH]c4ccccc34)n2-c2ccc(Cl)cc2)no1,?,-3%,i,16%,i,11µM*
CCN(CC)C(=O)Cn1cc(SCC(=O)Nc2ccc(C)cc2)c2ccccc21,.,.,i,.,i,.
COc1ccc(-c2cn3cc(C(F)(F)F)cc(Cl)c3n2)cc1,18µM*,?,?,24%,?,?
CN1CCC(=NNC(=O)c2cc(-c3ccc(Cl)cc3)n[nH]2)CC1,-52%,?,i,18µM*,i,?
Cc1c(NC(=S)NC(=O)C(c2ccccc2)c2ccccc2)cccc1C(=O)O,2%,-18%,i,7%,i,-8%
COC(=O)c1ccc(-c2noc(CN(C)Cc3ccncc3C)n2)cc1,11%,-2%,i,2%,i,-4%
Nc1c(Cl)cnn(-c2ccccc2)c1=O,4%,0%,i,-2%,i,1%
CN(C)c1ccc(/C=C2\C(=O)/C(=C/c3ccc(N(C)C)cc3)c3ccccc32)cc1,.,.,i,.,i,.
NC(Cc1ccc(C(F)(F)F)cc1)c1csc(Nc2nccc(C(F)(F)F)n2)n1 (configuration not stated),.,?,?,.,23µM*,?
O=c1c2ccccc2nc2n1C(CSCc1ccc(Cl)cc1Cl)CS2 (configuration not stated),-2%,-2%,?,0%,5.8µM*,-1%[9.24 µM]
Cc1ccsc1C(=O)N1CCC1(C)C(=O)Nc1ccc2c(c1)OCCO2 (configuration not stated),.,22%,i,.,i,1%
Cc1ccc(C=Cc2ccccn2)cc1,.,19%,i,.,i,13%
CCCn1nc(NC(=O)c2cccs2)c2cc3cc(C)ccc3nc21,21µM*,-11%,i,18µM*,?,-28%
CC(=O)C1=C(C)NC(SCC(=O)c2ccc(F)cc2)=C(C#N)C1CC(C)C (configuration not stated),?,0%,i,18µM*,?,7%
O=C(COC(=O)c1ccc(O)cc1O)NC12CC3CC(CC(C3)C1)C2,0%,0%,i,-9%,i,-2%
CCOC(=O)Cc1csc(NC(=O)c2ccc(Cl)s2)n1,-41%,-4%,?,3%,i,-17%
O=C(Nc1ccc(-c2cn3ccccc3n2)cc1)c1ccco1,2%,?,i,2%,10µM*,?
CCOc1ccccc1N1CCN(C(=O)c2cc(S(=O)(=O)N3CCCCC3)ccc2C)CC1,-3%,-7%,i,11%,i,-4%
COc1ccc(OC)c(C2C=C(c3ccc(C)c(C)c3)Nc3nnnn32)c1 (configuration not stated),7.3µM*,?,6.5µM*,?,6.5µM*,?
O=S(=O)(/C(=C/c1ccc(C(F)(F)F)cc1)c1nc2ccccc2[nH]1)c1ccccc1,?,2.6µM*,5.2µM*,?,i,4.6µM*
COc1ccc(-c2ccc(SCC(=O)NC3CCCCC3)nn2)cc1,?,2%,i,0%,i,0%
SMILES,SW480 rerep,HT1080NT lethal,KB-3-1 cytotox,MCF10A rerep,KB-V1 cytotox,HT1080 IDH1KD tx
CCOc1ccc(N2CC(C(=O)NCc3ccc(F)cc3)CC2=O)cc1 (configuration not stated),2%,-2%,i,3%,i,6%
Cn1cc(C(=O)N/N=C/c2ccc3c(c2)OCO3)c2ccccc21,?,21µM*,8.2µM*,?,?,12µM*
O=C(c1ccco1)N1CCN(C(=O)c2ccco2)C1=S,5.8µM*,?,12µM*,2.6µM*,16µM*,16µM*
O=C1c2ccccc2C(=O)N1C(CO)C(O)c1ccc([N+](=O)[O-])cc1 (configuration not stated),-13%,14%,i,0%,?,1%
COc1ccc(-c2noc(C3CCCN(S(=O)(=O)c4cccc(Cl)c4)C3)n2)cc1OC (configuration not stated),2%,6%,?,?,5.2µM*,-5%
Cc1cc(NC(=O)CSc2c(C)[nH]c3ccccc23)no1,-3%,-4%,i,15%,i,-6%
O=C(NCc1ccncc1)c1ccc(Cn2cc(C(F)(F)F)ccc2=O)cc1,0%,-1%,i,2%,i,0%
CN(C1=C(NC(=O)c2ccccc2)C(=O)c2ccccc2C1=O)C1CCS(=O)(=O)C1 (configuration not stated),?,?,?,23µM*,?,-24%
CC1=C(C(=O)OCc2ccccc2)C(c2ccc(Br)cc2)NC(=O)N1CCCCCC(=O)O (configuration not stated),2%,-1%,i,-19%,i,-14%
Oc1ccccc1-c1cc(-c2ccc3c(c2)OCCO3)n[nH]1,-2%,?,i,-9%,?,?
COC(=O)[C@H](C)N(Cc1ccc(Cl)c(Cl)c1)S(=O)(=O)CCNC1CCCC1,?,-25%,i,7%,i,-27%
N=c1c(C(=O)NC2CCCCC2)cc2c(=O)n3ccccc3nc2n1Cc1ccccc1,9.2µM*,-2%,i,2.6µM*,i,1%
Cc1ccc(Cl)cc1NC(=O)C[n+]1ccc(Cc2ccc([N+](=O)[O-])cc2)cc1,3%,?,10µM*,?,?,-15%
